Results published in the supplement of paper PMC10849652.
The full data set covers some 8,800 targets. This sample favours those with a hit. About 0.5% of all pairs of compound and target were hits.

Columns and labels:
Assay in all cases: log2 fold change, soluble protein after heating vs DMSO (PISA); higher = thermal stabilisation; K562 lysate, 10 uM; active = over 0.2 and 3.5 SD of the protein, either way, in both replicates (recomputed)
erlotinib = compound: C#Cc1cccc(Nc2ncnc3cc(OCCOC)c(OCCOC)cc23)c1 [erlotinib]
How it was run: (§1)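 The values are log-two fold changes in thermal stability compared with solvent controls and come from duplicates. They were obtained by TMTpro 16plex LC-MS/MS, with channel sums equalised, on the supernatant after 21,000xg for 90 min. That supernatant came from crude K562 extract at 1 mg/mL protein treated with 10 μM compound for 30 min, heated for 3 min across 48°C-58°C, pooled and brought to 0.5% NP-40 at 4°C.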

[1] = compound: C/C(=N\NC(=O)C1=CC(=CC=C1)S(=O)(=O)N2CCOCC2)/C3=C(C=CC(=C3)Cl)O
How it was run: as §1

[2] = compound: C1=CC(=CC=C1C2=NC3=C(N2)C=C(C=C3)C(=O)N)OC4=CC=C(C=C4)Cl
How it was run: as §1

[3] = compound: C1=CC2=C(C=CC(=C2)/C=C\3/C(=O)NC(=NCC4=CC=CS4)S3)N=C1
How it was run: as §1

[4] = compound: C1=CC2=NC=CN=C2C=C1/C=C/3\C(=O)NC(=O)S3
How it was run: as §1

[5] = compound: C1=CC=C(C=C1)C2=NC(=C(N2)C3=CC=NC=C3)C4=CC(=C(C=C4)Cl)O
How it was run: as §1

[6] = compound: C1=CC=C2C(=C1)C3=NNC4=CC=CC(=C43)C2=O
How it was run: as §1

[7] = compound: C1CCN(C1)C(=O)NC2=CC=CC(=C2)NC3=NC=C(C(=N3)NCCC4=CN=CN4)Br
How it was run: as §1

[8] = compound: C1CN(CCC1(CC2=CC=C(C=C2)Cl)N)C3=NC=NC4=C3C=CN4
How it was run: as §1

IRAK-1-4 Inhibitor I = compound: C1COCCN1CCN2C3=CC=CC=C3N=C2NC(=O)C4=CC(=CC=C4)[N+](=O)[O-] [IRAK-1-4 Inhibitor I]
How it was run: as §1

ibrutinib = compound: C=CC(=O)N1CCC[C@@H](n2nc(-c3ccc(Oc4ccccc4)cc3)c3c(N)ncnc32)C1 [ibrutinib]
How it was run: as §1

[9] = compound: CC(=O)c1cnc2ccc(-c3cc(Cl)c(O)c(Cl)c3)nc2c1N[C@H]1CC[C@H](CN(C)C)CC1
How it was run: as §1

ralimetinib = compound: CC(C)(C)Cn1c(N)nc2ccc(-c3[nH]c(C(C)(C)C)nc3-c3ccc(F)cc3)nc21 [ralimetinib]
How it was run: as §1

[10] = compound: CC(C)(O)CC(=O)NCCn1ccc2ncnc(Nc3ccc(Oc4cccc(C(F)(F)F)c4)c(Cl)c3)c21
How it was run: as §1

[11] = compound: CC(C)C1=C2N=C(C=C(N2N=C1)NCC3=CC=CC=C3)NCCCCCCN
How it was run: as §1

[12] = compound: CC1=C(C(CC(=O)N1)C2=CC=C(C=C2)C(F)(F)F)C(=O)NC3=C(C=C4C(=C3)C=NN4)F
How it was run: as §1

[13] = compound: CC1=C(C2=C(C=C1)C(=O)C3=CC=CC=C3N2CCCN)C
How it was run: as §1

[14] = compound: CC1=C(C=C(C=C1)NC(=O)C2=CC(=CC=C2)C(C)(C)C#N)NC3=CC4=C(C=C3)N=CN(C4=O)C
How it was run: as §1

[15] = compound: CC1=C(C=C(C=C1)NC(=O)C2=CC(=CC=C2)N(C)C)NC(=O)C3=CC=C(C=C3)O
How it was run: as §1

[16] = compound: CC1=CC=C(C=C1)SC2=C3C=C(SC3=CN=C2)C(=O)N
How it was run: as §1

Measured: log2 fold change

APOBEC3C (UniProt Q9NRW3)
UniProt Q9NRW3, sequence (Q9NRW3 whole entry, looked up): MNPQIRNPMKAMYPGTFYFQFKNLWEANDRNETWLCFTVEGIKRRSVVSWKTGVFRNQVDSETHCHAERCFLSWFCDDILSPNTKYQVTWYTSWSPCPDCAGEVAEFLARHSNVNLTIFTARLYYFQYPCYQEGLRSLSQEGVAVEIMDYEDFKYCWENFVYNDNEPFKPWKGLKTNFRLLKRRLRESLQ
inactive: erlotinib 0.054 | [1] 0.058 | [2] -0.029 | [3] 0.066 | [4] 0.056 | [5] -0.017 | [6] 0.015 | [7] 0.031 | [8] -0.003 | IRAK-1-4 Inhibitor I 0.038 | ibrutinib -0.024 | [9] -0.047 | ralimetinib 0.005 | [10] -0.051 | [11] -0.01 | [12] 0 | [13] -0.025 | [14] 0.046 | [15] 0.019 | [16] -0.01

ACBD6 (UniProt Q9BR61)
UniProt Q9BR61, sequence (Q9BR61 whole entry, looked up): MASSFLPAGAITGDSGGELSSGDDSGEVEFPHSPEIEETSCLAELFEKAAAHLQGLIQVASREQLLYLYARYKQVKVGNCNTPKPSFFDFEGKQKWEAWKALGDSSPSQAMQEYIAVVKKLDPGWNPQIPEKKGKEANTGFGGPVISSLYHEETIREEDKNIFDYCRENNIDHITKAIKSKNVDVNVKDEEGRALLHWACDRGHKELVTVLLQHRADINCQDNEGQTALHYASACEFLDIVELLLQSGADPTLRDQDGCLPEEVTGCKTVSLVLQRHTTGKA
inactive: erlotinib 0.013 | [1] -0.059 | [2] 0.029 | [3] 0.024 | [4] -0.032 | [5] -0.014 | [6] -0.075 | [7] -0.044 | [8] -0.01 | IRAK-1-4 Inhibitor I 0.019 | ibrutinib 0.007 | [9] 0.038 | ralimetinib 0.012 | [10] -0.039 | [11] 0.002 | [12] 0.034 | [13] 0.001 | [14] 0.062 | [15] 0.027 | [16] -0.057

ASCC2 (UniProt Q9H1I8)
UniProt Q9H1I8, sequence (Q9H1I8 whole entry, looked up): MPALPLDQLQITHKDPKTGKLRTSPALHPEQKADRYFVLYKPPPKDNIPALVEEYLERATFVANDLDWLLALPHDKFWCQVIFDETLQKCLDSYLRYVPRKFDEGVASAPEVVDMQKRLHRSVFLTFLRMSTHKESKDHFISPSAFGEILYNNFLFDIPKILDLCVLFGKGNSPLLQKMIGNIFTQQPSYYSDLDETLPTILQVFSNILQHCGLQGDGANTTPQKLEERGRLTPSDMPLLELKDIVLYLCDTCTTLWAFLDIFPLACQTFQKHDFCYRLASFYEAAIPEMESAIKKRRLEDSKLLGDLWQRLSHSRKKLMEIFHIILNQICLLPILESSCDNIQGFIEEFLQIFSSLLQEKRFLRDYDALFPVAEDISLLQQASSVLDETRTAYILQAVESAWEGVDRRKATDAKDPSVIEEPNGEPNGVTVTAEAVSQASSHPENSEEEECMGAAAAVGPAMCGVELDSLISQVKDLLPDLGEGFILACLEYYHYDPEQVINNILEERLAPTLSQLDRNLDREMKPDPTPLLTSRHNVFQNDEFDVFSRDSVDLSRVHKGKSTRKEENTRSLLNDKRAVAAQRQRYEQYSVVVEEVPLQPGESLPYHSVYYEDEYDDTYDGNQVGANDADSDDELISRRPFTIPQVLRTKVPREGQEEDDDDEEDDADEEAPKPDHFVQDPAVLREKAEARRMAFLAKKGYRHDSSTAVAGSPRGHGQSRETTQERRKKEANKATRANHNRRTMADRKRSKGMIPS
inactive: erlotinib 0.04 | [1] -0.106 | [2] -0.077 | [3] 0.083 | [4] 0.029 | [5] -0.016 | [6] -0.048 | [7] -0.054 | [8] 0.037 | IRAK-1-4 Inhibitor I -0.042 | [9] 0.029 | ralimetinib 0.057 | [10] -0.041 | [11] 0.012 | [12] 0.004 | [13] 0.02 | [14] 0.01 | [15] 0.064 | [16] -0.01
active: ibrutinib -0.328

ALG13 (UniProt Q9NP73)
inactive: erlotinib 0.022 | [1] -0.014 | [2] 0.049 | [3] -0.008 | [4] -0.048 | [5] 0.047 | [6] -0.032 | [7] -0.01 | [8] 0.083 | IRAK-1-4 Inhibitor I -0.02 | ibrutinib 0.118 | [9] 0.037 | ralimetinib 0.008 | [10] 0.026 | [11] 0.022 | [12] 0.065 | [13] -0.025 | [14] 0.063 | [15] 0.012 | [16] -0.001

AP1G2 (UniProt O75843)
inactive: erlotinib 0.052 | [1] 0.016 | [2] 0.068 | [3] -0.116 | [4] -0.07 | [5] 0 | [6] 0.001 | [7] -0.003 | [8] 0.034 | IRAK-1-4 Inhibitor I -0.007 | ibrutinib 0.012 | [9] -0.087 | ralimetinib 0.069 | [10] 0.013 | [11] -0.121 | [12] -0.109 | [13] -0.156 | [14] -0.011 | [15] 0.023 | [16] -0.027

AMDHD2 isoform 3 (UniProt Q9Y303)
inactive: erlotinib -0.013 | [1] -0.045 | [2] 0.06 | [3] -0.038 | [4] 0.028 | [5] -0.01 | [6] -0.003 | [7] 0.022 | [8] 0.044 | IRAK-1-4 Inhibitor I 0.018 | ibrutinib 0.032 | [9] 0.006 | ralimetinib -0.059 | [10] -0.025 | [11] -0.011 | [12] 0.009 | [13] 0.013 | [14] -0.015 | [15] -0.017 | [16] -0.017

ADK (UniProt P55263)
inactive: erlotinib 0.219 | [1] -0.024 | [2] -0.028 | [3] 0.132 | [4] -0.079 | [5] 0.047 | [6] 0.011 | [7] -0.049 | [8] 0.026 | IRAK-1-4 Inhibitor I 0.063 | ibrutinib -0.028 | [9] 0.107 | ralimetinib 0.313 | [10] -0.027 | [11] -0.05 | [12] -0.073 | [13] -0.059 | [14] -0.007 | [15] -0.008 | [16] -0.005

ARGLU1 (UniProt Q9NWB6)
inactive: erlotinib -0.008 | [1] 0.069 | [2] -0.039 | [3] 0.009 | [4] -0.034 | [5] -0.057 | [6] -0.002 | [7] 0.003 | [8] -0.047 | IRAK-1-4 Inhibitor I 0.025 | ibrutinib 0.027 | [9] -0.034 | ralimetinib -0.027 | [10] 0.015 | [11] 0.005 | [12] -0.008 | [13] 0.026 | [14] -0.027 | [15] -0.022 | [16] 0.019

ANP32E (UniProt Q9BTT0)
inactive: erlotinib 0.006 | [1] -0.006 | [2] 0.016 | [3] -0.021 | [4] 0.012 | [5] -0.004 | [6] -0.065 | [7] -0.025 | [8] 0.011 | IRAK-1-4 Inhibitor I 0.023 | ibrutinib 0.03 | [9] -0.009 | ralimetinib -0.015 | [10] 0.001 | [11] 0.022 | [12] -0.051 | [13] -0.072 | [14] 0.011 | [15] -0.065 | [16] 0.063

AHCYL1 (UniProt O43865)
UniProt O43865, sequence (O43865 whole entry, looked up): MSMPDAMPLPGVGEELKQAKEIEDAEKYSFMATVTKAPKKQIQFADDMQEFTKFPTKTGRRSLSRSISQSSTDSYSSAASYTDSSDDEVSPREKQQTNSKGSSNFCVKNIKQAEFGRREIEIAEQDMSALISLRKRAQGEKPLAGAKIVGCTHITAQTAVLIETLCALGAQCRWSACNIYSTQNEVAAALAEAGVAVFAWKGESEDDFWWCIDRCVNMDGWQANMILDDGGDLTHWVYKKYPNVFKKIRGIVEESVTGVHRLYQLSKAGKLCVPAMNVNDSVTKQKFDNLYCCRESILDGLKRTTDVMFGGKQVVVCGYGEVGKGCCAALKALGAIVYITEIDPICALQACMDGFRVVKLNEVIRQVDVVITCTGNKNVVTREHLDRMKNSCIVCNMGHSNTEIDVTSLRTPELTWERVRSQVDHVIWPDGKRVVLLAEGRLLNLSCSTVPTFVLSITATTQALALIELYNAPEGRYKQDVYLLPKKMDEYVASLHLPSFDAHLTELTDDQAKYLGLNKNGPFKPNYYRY
inactive: erlotinib -0.015 | [1] 0.018 | [2] -0.034 | [3] -0.009 | [4] -0.006 | [5] 0.008 | [6] -0.073 | [7] -0.024 | [8] 0.009 | IRAK-1-4 Inhibitor I 0.007 | ibrutinib 0.014 | [9] -0.02 | ralimetinib -0.004 | [10] 0.022 | [11] 0.003 | [12] 0.016 | [13] -0.065 | [14] -0.028 | [15] 0.009 | [16] 0.021

AIFM2 (UniProt Q9BRQ8)
active: [10] 0.643
inactive: erlotinib -0.094 | [1] 0 | [2] 0.224 | [3] 0.071 | [4] -0.117 | [5] 0.117 | [6] 0.068 | [7] -0.025 | [8] 0.018 | IRAK-1-4 Inhibitor I -0.01 | ibrutinib -0.016 | [9] -0.075 | ralimetinib 0.028 | [11] 0.275 | [12] -0.033 | [13] -0.161 | [14] -0.04 | [15] -0.051 | [16] 0.024

ADAMTS5 (UniProt Q9UNA0)
UniProt Q9UNA0, sequence (Q9UNA0 whole entry, looked up): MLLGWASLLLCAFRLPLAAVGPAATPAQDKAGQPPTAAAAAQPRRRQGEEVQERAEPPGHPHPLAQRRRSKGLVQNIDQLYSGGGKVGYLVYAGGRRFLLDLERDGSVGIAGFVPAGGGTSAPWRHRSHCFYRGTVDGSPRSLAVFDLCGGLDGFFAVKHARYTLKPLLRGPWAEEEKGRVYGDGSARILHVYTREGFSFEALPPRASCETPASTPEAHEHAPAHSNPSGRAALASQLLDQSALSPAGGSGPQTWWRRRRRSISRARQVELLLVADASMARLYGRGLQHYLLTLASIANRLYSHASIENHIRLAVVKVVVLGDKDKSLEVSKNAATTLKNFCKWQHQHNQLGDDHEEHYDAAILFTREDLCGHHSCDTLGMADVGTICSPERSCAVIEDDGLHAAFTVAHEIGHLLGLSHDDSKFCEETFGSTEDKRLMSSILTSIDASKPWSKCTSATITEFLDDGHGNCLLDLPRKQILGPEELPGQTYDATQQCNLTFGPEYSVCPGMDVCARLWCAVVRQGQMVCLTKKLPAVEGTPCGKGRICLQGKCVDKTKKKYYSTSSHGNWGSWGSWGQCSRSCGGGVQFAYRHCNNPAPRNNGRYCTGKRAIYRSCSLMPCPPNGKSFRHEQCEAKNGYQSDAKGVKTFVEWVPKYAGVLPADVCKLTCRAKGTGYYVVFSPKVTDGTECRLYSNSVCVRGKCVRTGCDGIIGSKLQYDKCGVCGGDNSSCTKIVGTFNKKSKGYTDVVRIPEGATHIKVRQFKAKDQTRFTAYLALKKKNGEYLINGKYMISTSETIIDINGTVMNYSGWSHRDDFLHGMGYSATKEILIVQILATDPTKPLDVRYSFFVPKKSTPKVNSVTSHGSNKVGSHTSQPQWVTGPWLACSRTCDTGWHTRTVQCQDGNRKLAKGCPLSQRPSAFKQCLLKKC
inactive: erlotinib 0.027 | [1] 0.004 | [2] 0.044 | [3] -0.05 | [4] -0.046 | [5] 0.049 | [6] -0.001 | [7] 0.058 | [8] 0.073 | IRAK-1-4 Inhibitor I 0.123 | ibrutinib 0.032 | [9] -0.057 | ralimetinib -0.016 | [10] -0.186 | [11] -0.011 | [12] 0.008 | [13] -0.067 | [14] 0.093 | [15] -0.031 | [16] -0.076

AKAP11 (UniProt Q9UKA4)
UniProt Q9UKA4, sequence (Q9UKA4 whole entry, looked up): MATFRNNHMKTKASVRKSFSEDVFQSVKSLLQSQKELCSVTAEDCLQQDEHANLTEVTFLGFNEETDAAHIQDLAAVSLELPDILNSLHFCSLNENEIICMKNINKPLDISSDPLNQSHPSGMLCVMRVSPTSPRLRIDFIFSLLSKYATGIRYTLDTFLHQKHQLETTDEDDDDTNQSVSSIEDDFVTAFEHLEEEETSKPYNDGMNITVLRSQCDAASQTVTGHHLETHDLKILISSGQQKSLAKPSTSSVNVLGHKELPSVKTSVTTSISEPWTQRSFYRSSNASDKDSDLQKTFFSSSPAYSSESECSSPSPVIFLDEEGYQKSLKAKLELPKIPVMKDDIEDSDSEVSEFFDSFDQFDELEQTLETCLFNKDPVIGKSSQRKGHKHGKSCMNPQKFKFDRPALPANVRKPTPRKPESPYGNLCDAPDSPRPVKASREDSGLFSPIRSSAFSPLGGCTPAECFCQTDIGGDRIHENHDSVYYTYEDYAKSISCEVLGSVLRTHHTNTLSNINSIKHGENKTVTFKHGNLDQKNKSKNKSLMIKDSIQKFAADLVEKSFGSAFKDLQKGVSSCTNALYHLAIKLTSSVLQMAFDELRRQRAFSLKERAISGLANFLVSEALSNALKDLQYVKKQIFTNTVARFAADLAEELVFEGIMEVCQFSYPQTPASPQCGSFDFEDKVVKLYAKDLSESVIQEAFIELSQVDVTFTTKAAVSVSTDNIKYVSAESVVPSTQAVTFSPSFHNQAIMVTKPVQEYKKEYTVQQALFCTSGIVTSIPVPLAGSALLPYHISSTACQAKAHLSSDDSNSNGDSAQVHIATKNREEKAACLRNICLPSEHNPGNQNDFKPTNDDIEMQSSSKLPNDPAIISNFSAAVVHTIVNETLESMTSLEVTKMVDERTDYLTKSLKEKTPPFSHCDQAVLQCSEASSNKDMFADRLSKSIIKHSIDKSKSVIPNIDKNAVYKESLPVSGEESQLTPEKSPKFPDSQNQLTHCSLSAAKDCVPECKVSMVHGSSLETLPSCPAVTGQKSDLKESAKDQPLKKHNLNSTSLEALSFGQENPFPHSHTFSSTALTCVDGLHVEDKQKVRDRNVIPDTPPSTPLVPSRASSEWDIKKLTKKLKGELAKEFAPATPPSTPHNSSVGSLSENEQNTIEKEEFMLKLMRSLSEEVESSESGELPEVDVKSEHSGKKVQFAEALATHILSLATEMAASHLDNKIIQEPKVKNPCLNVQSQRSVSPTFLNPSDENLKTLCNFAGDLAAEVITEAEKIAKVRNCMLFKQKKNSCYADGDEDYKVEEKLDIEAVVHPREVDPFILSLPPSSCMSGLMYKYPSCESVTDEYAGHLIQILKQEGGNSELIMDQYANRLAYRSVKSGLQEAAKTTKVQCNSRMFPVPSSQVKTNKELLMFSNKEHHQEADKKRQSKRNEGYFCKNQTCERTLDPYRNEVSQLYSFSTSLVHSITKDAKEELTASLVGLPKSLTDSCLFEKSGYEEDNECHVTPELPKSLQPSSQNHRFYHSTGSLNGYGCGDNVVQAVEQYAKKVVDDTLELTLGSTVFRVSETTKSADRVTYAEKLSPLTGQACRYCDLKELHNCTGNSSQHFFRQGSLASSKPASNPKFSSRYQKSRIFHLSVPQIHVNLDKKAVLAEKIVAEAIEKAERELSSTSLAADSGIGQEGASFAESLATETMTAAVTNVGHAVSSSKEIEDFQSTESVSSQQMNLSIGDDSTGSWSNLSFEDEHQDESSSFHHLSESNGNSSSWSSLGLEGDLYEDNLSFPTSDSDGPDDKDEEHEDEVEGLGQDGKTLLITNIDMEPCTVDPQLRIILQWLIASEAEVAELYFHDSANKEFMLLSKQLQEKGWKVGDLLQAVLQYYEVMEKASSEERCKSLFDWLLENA
inactive: erlotinib 0.114 | [1] 0.232 | [2] 0.037 | [3] 0.095 | [4] 0.016 | [5] 0.059 | [7] -0.064 | [8] 0.017 | IRAK-1-4 Inhibitor I -0.071 | ibrutinib 0.032 | [9] -0.111 | ralimetinib 0.058 | [10] -0.068 | [11] 0.054 | [12] 0.065 | [13] -0.015 | [14] -0.002 | [15] 0.003 | [16] 0.085
active: [6] -0.361

AMMECR1 (UniProt Q9Y4X0)
inactive: erlotinib 0.007 | [1] 0.003 | [2] 0.019 | [3] -0.045 | [4] 0.004 | [5] -0.009 | [6] -0.001 | [7] 0.009 | [8] 0.019 | IRAK-1-4 Inhibitor I 0.002 | ibrutinib -0.021 | [9] -0.008 | ralimetinib 0.006 | [10] -0.016 | [11] 0.014 | [12] 0.009 | [13] -0.01 | [14] -0.003 | [15] -0.027 | [16] -0.039

ACTBL2 (UniProt Q562R1)
UniProt Q562R1, sequence (Q562R1 whole entry, looked up): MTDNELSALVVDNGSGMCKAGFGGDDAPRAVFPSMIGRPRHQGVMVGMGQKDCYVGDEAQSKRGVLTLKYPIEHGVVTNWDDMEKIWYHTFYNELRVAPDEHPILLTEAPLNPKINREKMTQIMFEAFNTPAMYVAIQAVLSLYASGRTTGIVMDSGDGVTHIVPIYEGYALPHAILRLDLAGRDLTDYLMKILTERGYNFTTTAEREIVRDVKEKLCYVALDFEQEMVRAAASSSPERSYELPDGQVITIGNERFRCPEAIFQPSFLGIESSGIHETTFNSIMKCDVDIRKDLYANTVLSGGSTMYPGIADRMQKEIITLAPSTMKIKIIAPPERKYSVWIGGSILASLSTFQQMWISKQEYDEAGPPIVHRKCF
inactive: erlotinib -0.037 | [1] -0.163 | [2] 0.02 | [3] 0.043 | [4] 0.118 | [5] 0.004 | [6] 0.024 | [7] 0.064 | [8] 0.109 | IRAK-1-4 Inhibitor I -0.006 | ibrutinib 0.001 | [9] -0.016 | ralimetinib 0.006 | [10] 0.082 | [11] -0.034 | [12] 0.086 | [13] 0.069 | [14] -0.043 | [15] 0.017 | [16] 0.123

ALDH5A1 isoform 2 (UniProt P51649)
inactive: erlotinib -0.005 | [1] 0.045 | [2] 0.024 | [3] -0.009 | [4] 0.006 | [5] 0.013 | [6] -0.026 | [7] -0.013 | [8] -0.002 | IRAK-1-4 Inhibitor I -0.012 | ibrutinib 0.041 | [9] 0.018 | ralimetinib -0.015 | [10] 0.001 | [11] -0.019 | [12] -0.01 | [13] 0.001 | [14] 0.021 | [15] -0.022 | [16] 0.011
